Only some compounds are listed: those with a hit (about 6.2% of all), similar ones and a draw of the others.
KB-V1 MDR tox = kills drug-selected multidrug resistant KB-V1 cells. KB-V1 MDR cells viability, CellTiter-Glo, 72 h. Potency, µM (highest dose often 46.1 µM), usual class: cytotoxic. actives 3.4% (n = 400,000). AID 1347076; also: % is scaled to controls: 0 for no effect and ±100 for the full control effect; nearly all actives have a fitted effect of over 60% in size
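In this primary screen, KB-V1 cells overexpressing P-gp are incubated with library compounds (lowest to highest concentration) for 72 h at 37 degrees C before a luminescent ATP viability read.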
KB-3-1 cytotox = kills parental KB-3-1 adenocarcinoma cells. KB-3-1 viability, CellTiter-Glo ATP luminescence, 72 h. Potency, µM (series often up to 46.1 µM), most hits filed as cytotoxic. actives 1.4% (n = 400,000). AID 1347075; also: % is scaled to controls: 0 for no effect and ±100 for the full control effect; nearly all actives have a fitted effect of over 60% in size
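Cytotoxicity in the drug-sensitive parental line KB-3-1 was scored as loss of CellTiter-Glo luminescence following 72 h incubation with compound. Values come from curve fitting of normalized concentration-response data.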
HT1080NT lethal = kills 2HG-producing HT-1080-NT fibrosarcoma cells; AID 686970; Potency, µM (highest dose often 46.1 µM), for inactives: top-dose activity, negative = less viability, most hits filed as cytotoxic; HT-1080-NT fibrosarcoma viability, CellTiter-Glo ATP luminescence, 48 h; actives 1.6% (n = 360,000);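 also: NT is the 2HG producing partner of a matched IDH1 knockdown line; 0% = DMSO-treated cells and -100% = media-only wells without cells; nearly all actives have a fitted effect of over 55% in size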
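Compounds were tested in concentration-response format on HT-1080-NT cells for 48 hours at 37 degrees C. Cell viability came from CellTiter-Glo luminescence; curves were classified by r2, response magnitude and activity.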
ATXN viability = cell viability loss in ATXN counter-screen | S2 cells (HEK-293 line with an ATXN2-luciferase reporter) viability, CellTiter-Fluor protease fluorescence, 24 h | Potency, µM (top dose mostly 56.7 µM), actives largely listed as cytotoxic | actives 0.49% (n = 400,000); also: nearly all actives have a fitted effect of over 40% in size
HT1080 IDH1KD tx = kills HT-1080 cells with IDH1 knockdown | Potency, µM (series often up to 46.1 µM), inactives show at the highest dose activity, negative = toxicity, usual class: cytotoxic | actives 2% (n = 360,000) | AID 686971 | HT-1080 IDH1 knockdown viability, ATP luminescence, 48 h;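 also: 0% = DMSO wells and -100% = cell-free medium wells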
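Knockdown cells (IDH1KD HT-1080) received compounds 2 h after plating at 750 cells/well and were kept 48 h at 37 °C in 5% FBS RPMI. A CellTiter-Glo luminescence read gave % activity for curve fitting.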
ATXN2 expr inh = inhibitors of ATXN2 expression; HEK-293 ATXN2-luciferase reporter, luminescence, 24 h; actives 0.72% (n = 360,000); Potency, µM (titrated, usually from 57 µM), without a hit: at the top dose activity change, negative = inhibition, usual class: inhibitors; also: % is scaled to controls: 0 for no effect and ±100 for the full control effect; nearly all actives have a fitted effect of over 55% in size
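qHTS (up to 57 uM final) was run with 24 h compound exposure of reporter cells at 37 °C. Each well was multiplexed: SteadyGlo luminescence measured ATXN2-luciferase expression after a fluorogenic Gly-Phe-AFC viability readout (25 uM final).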
* hit, by the source's call; i = inactive; ? = inconclusive; . = not tested or not shown; [ ] = dose if it differs, or a comment. Calls follow the shape of the dose curve; as a rule, active = well fitted curve in the direction sought with a large enough effect; inconclusive = small, poorly fitted or top-dose-only effect, or another doubt; inactive = no such curve, though single readings can be large; an effect the other way counts as inactive or inconclusive. Potency is read from the fitted curve at half-maximal effect.

SMILES | KB-V1 MDR tox | KB-3-1 cytotox | HT1080NT lethal | ATXN viability | HT1080 IDH1KD tx | ATXN2 expr inh
CC(C)c1c(C(=O)N2CCN(CCO)CC2)cnn1-c1nccc(-c2cccs2)n1 | . | . | . | i | . | .
Cc1cc(C)c(NC(=O)C2CCN(C(=O)N3CC(C)Oc4ccc(Cl)cc43)CC2)c(C)c1 (stereo not given) | i | i | . | ? | . | ?
O=[N+]([O-])c1ccc(OCc2cnc(Cl)s2)c([N+](=O)[O-])c1 | 1.16µM* | 6.51µM* | -3.4% | i | -11.1% | 22.7%
CC(C(=O)Nc1cc([N+](=O)[O-])ccc1Cl)N1CCN(c2ccccc2O)CC1 (stereo not given) | 10.3µM* | ? | ? | i | ? | 17.5%
COc1cc(OC)cc(C2=Cc3ccc(OC)cc3C(CC(C)=O)N2c2ccc(-c3cccs3)cc2)c1 (stereo not given) | i | 7.31µM* | -1.6% | ? | -11.7% | -2.1%
N#CC1=C(SCC(=O)c2ccccc2)NC2=C(C(=O)CCC2)C1c1ccco1 (stereo not given) | ? | 18.4µM* | ? | ? | 4.61µM* | 143.8%
c1ccc2sc(-c3cc4c(c(OC5CCOC5)c3)OCCN(Cc3cccn3-c3nccs3)C4)nc2c1 (stereo not given) | . | . | . | i | . | .
Oc1ccc(C2=NNC(=NCc3ccc4c(c3)OCO4)SC2)c(O)c1 | 7.31µM* | 2.59µM* | 20.6µM* | i | ? | 11.2%
Cc1c(OCC(=O)N(C)c2ccccc2)ccc2c3c(c(=O)oc12)CCC3 | 9.2µM* | i | -4.3% | i | -6.5% | 10.0%
COc1cc(OC)cc(C(=O)N2CCN(C(=O)COc3ccccc3)CC2)c1 | i | i | . | ? | . | -2.6%
C=CCc1cccc(C=NNC(=O)CN2CCN(Cc3ccccc3)CC2)c1O | . | . | . | . | . | 19.3µM*
C=CCn1c(=N)n(CC(=O)c2ccc(Br)s2)c2ccccc21 | i | 14.6µM* | -29.7% | i | -23.4% | ?
O=C(N[C@@H]1c2ccccc2C2(CCN(Cc3c(O)ccc4ccccc34)CC2)[C@H]1O)c1ccccc1 | . | . | . | i | . | .
Oc1ccccc1/C=N/NC(=S)NC1CC2CC1C1C=CCC21 (stereo not given) | 20.6µM* | ? | ? | ? | 8.2µM* | -13.4%
Cc1cccc(N2CCN(CCCNC(=O)c3sc4ncccc4c3-n3cccc3)CC2C)c1 (stereo not given) | i | i | . | i | . | -24.3%
COc1ccccc1C(=O)N[C@@H]1c2ccccc2C2(CCN(Cc3cccnc3)CC2)[C@H]1O | . | . | . | i | . | .
C/C=C(/CC[C@@H](C)[C@H]1CC[C@H]2C3=CC[C@H]4[C@H](C)[C@@H](O)CC[C@]4(C)[C@H]3CC[C@]12C)C(C)C | . | . | . | i | . | .
CSCCOC(=O)c1[nH]c2c(c1C)C(=O)CC(c1ccco1)C2 (stereo not given) | ? | 1.16µM* | ? | ? | 2.31µM* | -16.6%
Cc1ccc(-c2cc(C(=O)Nc3nccs3)c3ccccc3n2)o1 | 7.31µM* | i | 6.9% | i | 5.6% | 10.5%
S=c1nc[nH]c2c1cnn2-c1ccccc1 | 8.2µM* | ? | 16.7% | ? | 0.4% | .
Cc1ccc(N(CC(O)COCc2ccco2)S(=O)(=O)c2ccc(C)cc2)cc1 (stereo not given) | 20.6µM* | i | -2.6% | i | ? | 5.1%
COc1cc(O)c(C(CC(=O)N2CCOCC2)c2ccc(OC)c(OC)c2)c(OC)c1 (stereo not given) | i | i | . | . | . | .
COc1ccc(N2CCN(C(=O)c3c(C)nn(-c4ccc(F)cc4)c3-n3cccc3)CC2)cc1 | ? | ? | . | i | . | 2.3%
COc1ccc(C(=O)NCC(c2ccc(N(C)C)cc2)N2CCCC2)c(OC)c1 (stereo not given) | i | i | . | . | . | .
COc1ccc(C2CC(c3ccccc3)=NN2c2ccc(N)cc2)cc1 (stereo not given) | 20.6µM* | ? | ? | i | ? | -31.4%
SMILES | KB-V1 MDR tox | KB-3-1 cytotox | HT1080NT lethal | ATXN viability | HT1080 IDH1KD tx | ATXN2 expr inh
COc1ccccc1C(=O)Nc1onc2c1CCCC2 | i | i | . | i | . | -22.3%
CCC(C(=O)OCC(=O)c1c(N)n(CC(C)C)c(=O)n(C)c1=O)c1ccccc1 (stereo not given) | ? | ? | -5.5% | i | -20.5% | -16.8%
CCOC(=O)c1noc2ncnc(Nc3cccc(C(F)(F)F)c3)c12 | i | i | . | i | . | -17.8%
O=C(c1ccc2c(c1)N(Cc1ccc(Cl)cc1)C(=O)c1ccccc1S2(=O)=O)N1CCCCCC1 | ? | ? | . | i | . | ?
O=C(Nc1ncc(Cc2ccc(C(F)(F)F)cc2)s1)c1ccc(-c2cccc([N+](=O)[O-])c2)o1 | 4.61µM* | i | -1.0% | ? | -11.1% | -18.5%
CCN(CC)CC(=O)Nc1ccc2c(c1)Nc1ccccc1CC2 | ? | ? | 11.2µM* | ? | ? | -3.3%
Cc1cc(C=C2C(=O)c3ccccc3C2=O)c(C)n1-c1ccc(Cl)cc1 | 16.4µM* | ? | 8.6% | i | 13.3% | 60.0%
C=CCc1cccc(/C=N/NC(=O)C(C)Nc2ccc(C)cc2)c1O (stereo not given) | 20.6µM* | ? | -23.5% | i | ? | 22.4µM*
Nc1cccc2cccnc12 | i | i | . | . | . | .
COc1ccc(OC)c(-c2csc(NC(=O)Cc3ccc(F)cc3)n2)c1 | i | i | ? | i | ? | -10.3%
O=C1CCC2(CC1)NC(=O)N(c1ccccc1)N2 | i | i | ? | i | 8.2µM* | -2.5%
CCn1c(=O)c2cc(C(=O)NCCCN(C)Cc3ccccc3)sc2c2ccccc21 | i | ? | . | 31.6µM* | . | ?
O=C(c1ccc2ccccc2c1)N1CCN(c2ccc(O)cc2)CC1 | 23.1µM* | i | -8.4% | i | -10.9% | -28.7%
COc1ccc(CNC(=O)C(CC(C)C)NS(=O)(=O)c2ccc3c(c2)CCN3C(C)=O)cc1 (stereo not given) | ? | i | . | i | . | 11.2%
CCc1nnc(NC(=O)CSCc2cc(=O)c3ccc(C)cc3[nH]2)s1 | ? | i | . | i | . | 0.8%
CCOC(=O)c1ccc(NC(=O)c2ccc3c(c2)NC(=O)c2ccccc2S3)cc1 | ? | i | . | ? | . | -19.6%
CCCCC(=O)Nc1nc(C)c(-c2csc(Nc3ccccc3OC)n2)s1 | i | ? | -1.3% | i | -4.3% | -5.9%
